PubChem BioAssay AID1159580 (chemical genetic matrix, 2015)
Where “and” joins values, the source holds several entries; their conditions need not be identical. Identical values can stand only once. The whole screen tested about 5,500 compounds, of which about 2,000 (36%) were called active. About 18% were inconclusive and are not listed. No stated cut-off is given here; in the data, active means normalized growth mostly below about 0.91 (no sharp cut-off); inconclusive means no clear call, values can overlap the other calls; inactive means mostly above about 0.92. Some of the results follow.

Assay: chemical genetic growth profiling, strain panel (AID 1159580);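 further: tested at 20 µM; growth read once vehicle control cultures reached saturation at 30 °C; 1 = growth at the plate median or of vehicle wells; lower values mean less growth of the strain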
Conditions: S. cerevisiae deletion strains, growth OD

Measured: normalized growth

NCCc1c[nH]c2ccccc12
inactive: locus YAL013W, strain DEP1, hits give low values 0.983 and 0.988 | locus YAL021C, strain ccr4, hits give low values 0.967 | locus YAL026C, strain drs2, hits give low values 0.96 | locus YAL030W, strain snc1, hits give low values 0.969 | locus YAL040C, strain CLN3, hits give low values 1.08 | locus YBL061C, strain skt5, hits give low values 0.959 | locus YBR009C, strain hhf1, hits give low values 0.988 | locus YBR021W, strain FUR4, hits give low values 1.01 | locus YBR023C, strain chs3, hits give low values 0.945 | locus YBR171W, strain sec66, hits give low values 0.955 | locus YBR229C, strain ROT2, hits give low values 0.954 | locus YBR231C, strain swc5, hits give low values 0.962 | locus YBR279W, strain paf1, hits give low values 0.942 | locus YCL011C, strain gbp2, hits give low values 0.945 | locus YCL016C, strain dcc1, hits give low values 0.98 | locus YCL029C, strain bik1, hits give low values 0.994 | locus YCL061C, strain MRC1 (second series), hits give low values 0.998 | locus YCL061C, strain MRC1, hits give low values 0.967 | locus YCL069W, strain vba3, hits give low values 0.973 | locus YCR088W, strain abp1, hits give low values 0.967 | locus YDL005C, strain med2, hits give low values 0.974 | locus YDL035C, strain GPR1, hits give low values 0.977 | locus YDL040C, strain nat1, hits give low values 0.96 | locus YDL074C, strain BRE1, hits give low values 1 | locus YDL101C, strain DUN1, hits give low values 0.987 | locus YDL134C, strain PPH21, hits give low values 0.964 | locus YDL185W, strain tfp1, hits give low values 0.988 | locus YDL192W, strain arf1, hits give low values 0.985 | locus YDR001C, strain nth1, hits give low values 0.954 | locus YDR069C, strain doa4, hits give low values 0.913 | locus YDR101C, strain arx1, hits give low values 1.01 | locus YDR137W, strain rgp1, hits give low values 0.934 | locus YDR150W, strain NUM1, hits give low values 0.967 | locus YDR159W, strain sac3, hits give low values 0.925 | locus YDR162C, strain NBP2, hits give low values 0.954 | locus YDR195W, strain ref2 0.926 | locus YDR297W, strain sur2, hits give low values 0.967 | locus YDR318W, strain mcm21, hits give low values 0.999 | locus YDR334W, strain swr1, hits give low values 0.94 | locus YDR335W, strain msn5, hits give low values 0.961 | locus YDR363W, strain ESC2, hits give low values 0.975 | locus YDR388W, hits give low values 0.997 | locus YDR392W, strain spt3, hits give low values 1.01 | locus YDR502C, strain sam2, hits give low values 0.993 | locus YEL003W, strain gim4, hits give low values 0.978 | locus YEL037C, strain rad23, hits give low values 0.958 | locus YEL061C, strain CIN8 (second series), hits give low values 0.957 | locus YEL061C, strain CIN8, hits give low values 0.98 | locus YER002W, strain NOP16, hits give low values 0.99 | locus YER015W, strain faa2, hits give low values 0.975 | locus YER016W, strain bim1, hits give low values 0.964 | locus YER110C, hits give low values 0.967 | locus YER111C, strain swi4, hits give low values 0.973 | locus YER155C, strain BEM2 (second series), hits give low values 0.923 | locus YER155C, strain BEM2, hits give low values 0.998 | locus YER167W, strain BCK2, hits give low values 0.982 | locus YFR010W, strain ubp6, hits give low values 0.951 | locus YGL078C, strain dbp3, hits give low values 0.98 | locus YGL086W, strain mad1, hits give low values 0.966 | locus YGL167C, strain pmr1, hits give low values 0.939 | locus YGL173C, strain kem1, hits give low values 0.992 | locus YGL227W, strain vid30, hits give low values 0.937 | locus YGL240W, strain doc1, hits give low values 0.964 | locus YGL248W, strain PDE1, hits give low values 0.983 | locus YGL253W, strain hxk2, hits give low values 0.952 | locus YGR078C, strain PAC10, hits give low values 1.01 and 0.994 | locus YGR135W, strain pre9, hits give low values 0.989 | locus YGR229C, strain SMI1, hits give low values 1.01 | locus YGR252W, strain gcn5, hits give low values 0.911 | locus YHR013C, strain ard1, hits give low values 0.949 | locus YHR027C, strain rpn1, hits give low values 0.962 | locus YHR030C, strain SLT2, hits give low values 0.987 and 0.959 | locus YHR079C, strain IRE1 (second series), hits give low values 0.998 | locus YHR079C, strain IRE1, hits give low values 0.957 | locus YHR094C, strain hxt1, hits give low values 0.994 | locus YHR129C, strain ARP1, hits give low values 1 | locus YHR142W, strain chs7, hits give low values 0.965 | locus YHR200W, strain rpn10, hits give low values 1 | locus YIL066C, strain RNR3, hits give low values 0.985 | locus YIL073C, strain SPO22, hits give low values 0.959 | locus YIL125W, strain kgd1, hits give low values 0.983 | locus YIR030C, strain dcg1, hits give low values 0.981 | locus YJL092W, strain hpr5, hits give low values 0.963 | locus YJL095W, strain BCK1 (second series), hits give low values 0.96 | locus YJL095W, strain BCK1, hits give low values 1.03 and 0.994 | locus YJL115W, strain asf1, hits give low values 0.961 | locus YJL129C, strain trk1, hits give low values 0.963 | locus YJL134W, strain LCB3, hits give low values 0.984 | locus YJL154C, strain vps35, hits give low values 0.948 | locus YJL164C, strain tpk1, hits give low values 0.989 | locus YJL166W, strain qcr8, hits give low values 0.938 | locus YJL168C, strain set2, hits give low values 1 | locus YJL187C, strain SWE1 (second series), hits give low values 1 | locus YJL187C, strain SWE1, hits give low values 0.967 | locus YJR043C, strain POL32, hits give low values 1.02 | locus YJR066W, strain TOR1, hits give low values 0.926
